For 38 compounds, growth results are on record in PubChem BioAssay (NCI).

The structures appear in SMILES notation. This is part of a sample that, as a whole, favours compounds with a hit. Of some 83,000 tested, about 20% had one in any assay.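 The test compound was applied at a single concentration to cells in 96-well plates for 48 hours, and percent growth was recorded.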 Values without a mark were called inactive. Active and inactive are the calls of the source. Rule for the calls: active = growth percent below 10; inactive = the rest.

For one test, the system named is NCI-H226 lung. As to the kind of experiment: NCI-60 one-dose screen, 48 h (100 = growth as untreated, 0 = no growth, -100 = all killed). The note with it: 10 µM unless noted.
On to `COc1cc2ncnc(Nc3ccc(S(=O)(=O)Nc4nccs4)cc3)c2cc1OCCCN1CCOCC1`, for which the growth is 99.7%.
Still for that read-out and setting: the value for `Fc1ccc(-c2cnc3nonc3n2)c(F)c1` was 102%.
On to `COCc1nc(NS(=O)(=O)c2ccc(N)cc2)nc(C)c1Br`, for which the growth was 98.2%.
On the same count and under the same terms, the value for `COc1ncnc2[nH]cc(CN3CCN(c4ccc(F)cc4)CC3)c12` was 103%; that for `CC(C)N(C(=S)SSC(=S)N(C(C)C)C(C)C)C(C)C` was 109%.
As to `COc1cc2c(=O)n(CCCN(C)C)c3c4cc[nH]c4ncc3c2cc1OC`, the growth is 37.1%.
Same read-out and setting: the value for `CCCCCCCCN(CCCCCCCC)C(=O)CCl` was 96.8%; that for `COc1cc(/C=N/NC(=O)Cn2c(-c3ccc(C)o3)nc3ccccc32)ccc1OCc1ccccc1` was 84.4%.
Same read-out and setting: the value for `CCN(CC)c1ccc(/C=N/NC(=O)C[N+](C)(C)C)cc1` was 98.9%.
Turning to `c1cc2c(cc1-c1cnc3nonc3n1)OCO2`, the growth was 93.4%.
Consider `CC(C)[C@@]12C[C@@H](OC(=O)C3CO3)[C@@](C)(O1)[C@@H]1CC[C@@H](C)[C@H]1[C@@H]2OC(=O)/C=C/c1ccccc1` (stereo partly specified), for which the growth was 68.3%.
As to `ClC1(Cl)C2CCCCCCC21` (stereo unspecified), the growth was 103%.
On the same count and under the same terms, the value for `CCCCOc1nc2ccccc2cc1/C=C/c1cc(/C=C/c2cc3ccccc3nc2OCCCC)n(-c2ccccc2)n1` was 95.5%; that for `S=C(S)Oc1cccc2cccnc12` was 102%.
The same measure, in the same setting: the value for `Cc1cc(-c2ccc(N=Nc3c(S(=O)(=O)O)cc4cc(S(=O)(=O)O)cc(O)c4c3O)c(C)c2)ccc1N=Nc1c(S(=O)(=O)O)cc2cc(S(=O)(=O)O)cc(O)c2c1O` was 99.3%; that for `O=C(NCCN1CCCCC1)n1cc(-c2ccncc2)c(-c2ccc(Cl)c(O)c2)n1` was 102%; that for `N/C(=N\OC(=O)c1ccccc1)C(Cc1ccccc1)C(=O)NOC(=O)c1ccccc1` (stereo unspecified) was 95.1%.
Take `Nc1ncnc2c1N=C(c1ccc3c(c1)OCO3)CC(c1ccc(Cl)cc1)N2` (stereo unspecified): the growth was 73.3%.
On to `COc1ccc(C(=O)OC2C(OC3C(O)COC(O[C@H]4C[C@H]5[C@@H]6CC=C7C[C@@H](O)CC[C@]7(C)[C@H]6CC[C@]5(C)[C@H]4[C@H](C)C(=O)CCC(C)C)C3OC(C)=O)OCC(O)C2O)cc1` (stereo partly specified), for which the growth was -14% (active).
`O=C(Nc1ccncc1)C(=O)c1cn(S(=O)(=O)c2cccc(Cl)c2F)c2ccccc12`: the growth is 75%.
Same read-out and setting: the value for `OC(CCCCCCCCC(O)CN1CCc2ccccc2C1)CN1CCc2ccccc2C1` (stereo unspecified) was 99.9%; that for `CCCNCCC(C)=O` was 108%; that for `CC1OC(n2c3ccccc3c3c4c(c5c6ccccc6[nH]c5c32)C(=O)N(CCN2CCOCC2)C4=O)CC(O)C1O` (stereo unspecified) was 17%.
Same read-out and setting: the value for `COc1ccc(-c2nc(SCCC(C)C)nc(Nc3ccc(C(=O)O)cc3)c2C#N)cc1` was 91.4%.
In the case of `CCOC(=O)C1C(=O)C=C(c2cc(OC)c(OC)c(OC)c2)CC1c1sc(N(C)Cc2ccccc2)nc1Cl` (stereo unspecified), the growth was 74.1%.
Still for that read-out and setting: the value for `C#Cc1cccc(Nc2nc3cc([N+](=O)[O-])ccc3nc2Nc2ccc(O)cc2)c1` was 50.3%.
The same measure, in the same setting: the value for `O=C(Nc1cccc(-n2ccc3c(NC(=O)c4ccccc4)nccc32)c1)c1ccc(N2CCOCC2)c(C(F)(F)F)c1` was 33.5%; that for `Cc1ccc(NC(=O)c2sc3nc4c(cc3c2N)C(=O)CCC4)cc1Cl` was 102%.
With `COc1ccc(-c2cc(C(=O)Nc3ccc(C)cc3)nc3[nH]c(=O)sc23)cc1`, the growth was 80.1%.
The same measure, in the same setting: the value for `COc1cc(/C=C/c2cc(/C=C/c3ccc(O)c(OC)c3)n(C(=O)Nc3ccc(F)c(Cl)c3)n2)ccc1O` was -4.32% (active); that for `COc1cc2c(c(OC)c1O)C(=O)C(OC)C(c1ccc(O)c(O)c1)O2` (stereo unspecified) was 16.8%.
Still for that read-out and setting: the value for `CCOC(OCC)c1cnc2nc(NC(C)=O)[nH]c(=O)c2n1` was 107%; that for `S=C(Cc1ccccc1)N1CCN(c2ccccc2Cl)CC1` was 96.9%; that for `CCCCOc1nc2ccc(C)cc2cc1/C=C/C(=O)/C=C(O)/C=C/c1cc2cc(C)ccc2nc1OCCCC` was 102%.
`COc1ccccc1CNCCCN1C(=O)c2ccc3c4c(ccc(c24)C1=O)C(=O)N(CCCCNCCCN)C3=O`: the growth was 62.6%.
Regarding `OC(COCc1ccccc1)COCc1ccccc1`, the growth is 106%.
`CC(C)CC1NC(=O)C(CC(C)C)N(CO)C1=O` (stereo unspecified): the growth was 91.3%.
`OCCN(CCO)c1ccc2ccccc2c1`: the growth is 103%.

The next test relates to NCI-H322M lung. Described as above. The note with it: 10 µM unless noted.
In the case of `COc1cc2ncnc(Nc3ccc(S(=O)(=O)Nc4nccs4)cc3)c2cc1OCCCN1CCOCC1`, the growth was 102%.
For `Fc1ccc(-c2cnc3nonc3n2)c(F)c1`, the growth is 98.4%.
With `COCc1nc(NS(=O)(=O)c2ccc(N)cc2)nc(C)c1Br`, the growth was 99%.
Still for that read-out and setting: the value for `COc1ncnc2[nH]cc(CN3CCN(c4ccc(F)cc4)CC3)c12` was 107%; that for `CC(C)N(C(=S)SSC(=S)N(C(C)C)C(C)C)C(C)C` was 108%.
Still for that read-out and setting: the value for `COc1cc2c(=O)n(CCCN(C)C)c3c4cc[nH]c4ncc3c2cc1OC` was 42.6%; that for `CCCCCCCCN(CCCCCCCC)C(=O)CCl` was 108%.
On to `COc1cc(/C=N/NC(=O)Cn2c(-c3ccc(C)o3)nc3ccccc32)ccc1OCc1ccccc1`, for which the growth is 85.7%.
Regarding `CCN(CC)c1ccc(/C=N/NC(=O)C[N+](C)(C)C)cc1`, the growth was 115%.
For `c1cc2c(cc1-c1cnc3nonc3n1)OCO2`, the growth is 103%.
Consider `CC(C)[C@@]12C[C@@H](OC(=O)C3CO3)[C@@](C)(O1)[C@@H]1CC[C@@H](C)[C@H]1[C@@H]2OC(=O)/C=C/c1ccccc1` (stereo partly specified), for which the growth is 83.9%.
`ClC1(Cl)C2CCCCCCC21` (stereo unspecified): the growth is 109%.
Same read-out and setting: the value for `CCCCOc1nc2ccccc2cc1/C=C/c1cc(/C=C/c2cc3ccccc3nc2OCCCC)n(-c2ccccc2)n1` was 94.9%.
On the same count and under the same terms, the value for `S=C(S)Oc1cccc2cccnc12` was 95.2%; that for `Cc1cc(-c2ccc(N=Nc3c(S(=O)(=O)O)cc4cc(S(=O)(=O)O)cc(O)c4c3O)c(C)c2)ccc1N=Nc1c(S(=O)(=O)O)cc2cc(S(=O)(=O)O)cc(O)c2c1O` was 80.7%.
Turning to `O=C(NCCN1CCCCC1)n1cc(-c2ccncc2)c(-c2ccc(Cl)c(O)c2)n1`, the growth is 119%.
The same measure, in the same setting: the value for `N/C(=N\OC(=O)c1ccccc1)C(Cc1ccccc1)C(=O)NOC(=O)c1ccccc1` (stereo unspecified) was 89%; that for `Nc1ncnc2c1N=C(c1ccc3c(c1)OCO3)CC(c1ccc(Cl)cc1)N2` (stereo unspecified) was 71.2%.
Still for that read-out and setting: the value for `COc1ccc(C(=O)OC2C(OC3C(O)COC(O[C@H]4C[C@H]5[C@@H]6CC=C7C[C@@H](O)CC[C@]7(C)[C@H]6CC[C@]5(C)[C@H]4[C@H](C)C(=O)CCC(C)C)C3OC(C)=O)OCC(O)C2O)cc1` (stereo partly specified) was 36.9%; that for `O=C(Nc1ccncc1)C(=O)c1cn(S(=O)(=O)c2cccc(Cl)c2F)c2ccccc12` was 96.7%.
On the same count and under the same terms, the value for `OC(CCCCCCCCC(O)CN1CCc2ccccc2C1)CN1CCc2ccccc2C1` (stereo unspecified) was 87.5%; that for `CCCNCCC(C)=O` was 119%.
Consider `CC1OC(n2c3ccccc3c3c4c(c5c6ccccc6[nH]c5c32)C(=O)N(CCN2CCOCC2)C4=O)CC(O)C1O` (stereo unspecified), for which the growth was 59.1%.
As to `COc1ccc(-c2nc(SCCC(C)C)nc(Nc3ccc(C(=O)O)cc3)c2C#N)cc1`, the growth was 88.1%.
Take `CCOC(=O)C1C(=O)C=C(c2cc(OC)c(OC)c(OC)c2)CC1c1sc(N(C)Cc2ccccc2)nc1Cl` (stereo unspecified): the growth is 83.2%.
Same read-out and setting: the value for `C#Cc1cccc(Nc2nc3cc([N+](=O)[O-])ccc3nc2Nc2ccc(O)cc2)c1` was 16.8%; that for `O=C(Nc1cccc(-n2ccc3c(NC(=O)c4ccccc4)nccc32)c1)c1ccc(N2CCOCC2)c(C(F)(F)F)c1` was 27%.
In the case of `Cc1ccc(NC(=O)c2sc3nc4c(cc3c2N)C(=O)CCC4)cc1Cl`, the growth is 109%.
Consider `COc1ccc(-c2cc(C(=O)Nc3ccc(C)cc3)nc3[nH]c(=O)sc23)cc1`, for which the growth is 78.5%.
Take `COc1cc(/C=C/c2cc(/C=C/c3ccc(O)c(OC)c3)n(C(=O)Nc3ccc(F)c(Cl)c3)n2)ccc1O`: the growth is 12.6%.
Same read-out and setting: the value for `COc1cc2c(c(OC)c1O)C(=O)C(OC)C(c1ccc(O)c(O)c1)O2` (stereo unspecified) was 37%; that for `CCOC(OCC)c1cnc2nc(NC(C)=O)[nH]c(=O)c2n1` was 101%.
With `S=C(Cc1ccccc1)N1CCN(c2ccccc2Cl)CC1`, the growth is 96.3%.
For the compound `CCCCOc1nc2ccc(C)cc2cc1/C=C/C(=O)/C=C(O)/C=C/c1cc2cc(C)ccc2nc1OCCCC`, the growth is 92%.
In the case of `COc1ccccc1CNCCCN1C(=O)c2ccc3c4c(ccc(c24)C1=O)C(=O)N(CCCCNCCCN)C3=O`, the growth was 5.96% (active).
On to `OC(COCc1ccccc1)COCc1ccccc1`, for which the growth is 112%.
Consider `CC(C)CC1NC(=O)C(CC(C)C)N(CO)C1=O` (stereo unspecified), for which the growth is 95%.
Still for that read-out and setting: the value for `OCCN(CCO)c1ccc2ccccc2c1` was 93.6%.
